In the library only some 17% were active in any assay of this set; here they are far more common.
TGFb SMAD3 inh: inhibitors of TGF-b signaling. HepG2 CAGA-GFP TGF-b/SMAD3 reporter, GFP fluorescence, 18 h; TGF-beta stimulated, 500 pg/mL final. Potency, µM (titrated, usually from 46.1 µM), without a hit: at the top dose activity, negative = inhibition, hits mostly inhibitors. hit rate 1.2% among 410,000. AID 588855; further: on the % scale 0 is the no-effect control and ±100 the full control effect; nearly all actives have a fitted effect of over 65% in size
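First, reporter cells (HEPG2 CAGA-GFP) rested 2 h at 37 degrees C. Next, compounds were pinned in and TGF-beta added to 500 pg/mL final. After 18 h, GFP was imaged per cell and summed per well.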
DT40 TDP1 CPT: DT40-hTDP1 cell growth loss with CPT. chicken DT40 Tdp1-/-;hTDP1 cells + 20 nM CPT, ATP luminescence, 48 h. Potency, µM (titrated, usually from 46.2 µM), for inactives: top-dose activity change, negative = growth inhibition, hits mostly inhibitors. hit rate 12% among 420,000. AID 686979; further: on the % scale 0 is the no-effect control and ±100 the full control effect; nearly all actives have a fitted effect of over 55% in size
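Cell growth measured by CellTiter-Glo luminescence after a minimum 48 h, 37 C compound exposure with 20 nM CPT in Tdp1-knockout DT40 cells stably expressing hTDP1, seeded 400/well; qHTS titration format.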
HepG2 viability: kills HepG2 cells in TGF-b inhibitor counter-screen; hit rate 0.76% among 410,000; HepG2 CAGA-GFP viability, ATP luminescence, 18 h; Potency, µM (doses to about 46.1 µM), inactives show at the top dose activity change, negative = cytotoxicity, hits mostly cytotoxic; AID 588856
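HepG2 CAGA-GFP cells (1000/well, DMEM with 1% FBS) received compound, then TGF-beta at 500 pg/mL final, and were incubated 18 hours at 37 degrees C. Viability was read by CellTiter-Glo luminescence. Media-only wells were set as complete cell-killing and DMSO as no toxicity.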
DT40 TDP1 no CPT: qHTS for Inhibitors of human tyrosyl-DNA phosphodiesterase 1 (TDP1): qHTS in cells in absence of CPT. AID 686978, 2013. Potency, µM (doses to about 46.2 µM), for inactives: at the highest dose activity change, negative = growth inhibition, actives largely listed as inhibitors. DT40 Tdp1-/- hTDP1 cells, no CPT, ATP luminescence, 48 h. hit rate 15% among 420,000; further: on the % scale 0 is the no-effect control and ±100 the full control effect; nearly all actives have a fitted effect of over 55% in size
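DT40 Tdp1-/-;hTDP1 cells, no CPT (DMSO vehicle only), 400 cells/well; compounds pin-transferred; ≥48 hr, 37 °C; CellTiter-Glo 30 min RT dark, luminescence read.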
ATXN2 expr inh: ATXN2 expression inhibition. HEK-293 ATXN2-luciferase reporter, luminescence, 24 h. Potency, µM (series often up to 57 µM), for the others: at the highest dose activity change, negative = inhibition, hits mostly inhibitors. hit rate 0.72% among 360,000. AID 1745845; further: on the % scale 0 is the no-effect control and ±100 the full control effect; nearly all actives have a fitted effect of over 55% in size
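qHTS (up to 57 uM final) was run with 24 h compound exposure of reporter cells at 37 °C. Each well was multiplexed: SteadyGlo luminescence measured ATXN2-luciferase expression after a fluorogenic Gly-Phe-AFC viability readout (25 uM final).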
S2 tox: reduces viability in counter-screen for ATXN expression inhibitors. AID 651635. Potency, µM (top dose mostly 56.7 µM), actives largely listed as cytotoxic. hit rate 0.49% among 400,000. S2 cells (HEK-293 line with an ATXN2-luciferase reporter) viability, CellTiter-Fluor protease fluorescence, 24 h; further: nearly all actives have a fitted effect of over 40% in size
* hit, by the source's call; i = inactive; ? = inconclusive; . = no result shown; ! = not active in a repeat; [ ] = remark or other dose. The call rests on the fitted dose curve; in most records, active means well fitted curve in the direction sought with a large enough effect; inconclusive means small, poorly fitted or top-dose-only effect, or another doubt; inactive means no such curve, though single readings can be large; an effect the other way counts as inactive or inconclusive. Potency means the concentration at half of the fitted maximal effect.

SMILES	TGFb SMAD3 inh	DT40 TDP1 CPT	HepG2 viability	DT40 TDP1 no CPT	ATXN2 expr inh	S2 tox
CN1/C(=C\C(=O)CSc2ncn[nH]2)C(C)(C)c2ccccc21	-6%	?	5%	?	14%	i
Cc1ccc(C(=O)NCC(=O)OCC(=O)/C=C2\N(C)c3ccccc3C2(C)C)cc1C	-20%	16µM*	-38%	?	-21%	i
COc1ccc(OC)c(-c2cc(Cl)c3c(c2)CC(CNC(=O)C(C)N2CCOCC2)O3)c1 (stereo not given)	.	-1%[9.04 µM]	.	?	.	i
Cc1c(OCC(=O)NC2CC(C)(C)NC(C)(C)C2)ccc2c1oc(=O)c1ccccc12	10%	?	-11%	12µM*	18µM*	?
CC1(C)CC(=O)C2=C(C1)NC(Nc1nc3ccccc3o1)=NC2c1cccnc1 (stereo not given)	-4%	?	4%	-26%	.	.
C[C@@H]1CN(Cc2ccc3c(c2)CN(Cc2cccn2-c2ccccn2)CCO3)C[C@H](C)O1	.	-5%[9.04 µM]	.	-2%	.	i
CC(C)CN1CCN(Cc2cnc(N3CCOCC3)s2)CC1CCO (stereo not given)	13%	16%	4%	1%	-8%	i
CCOc1ccc(-c2csc(NC(=O)c3cccc(N4C(=O)CCC4=O)c3)n2)cc1	-11%	?	-5%	-24%	21%	i
COc1ccc(CC(=O)N(C)Cc2ccc(C(C)(C)C)cc2)cc1S(=O)(=O)N1CCOCC1	-3%	21µM*	-6%	29µM*	-2%	i
O=C(Nc1ccccc1)C1=C[C@@H](C2CCCCC2)C[C@@H](OCc2ccc(CO)cc2)O1	-10%	18µM*	-17%	23µM*	1%	i
CCCCN(CC)c1ncnc2c1sc1nc(N3CCOCC3)c3c(c12)CCCC3	11%	2%	0%	14%	5%	i
COc1ccc(-c2cc(C(=O)N3CCCC3)no2)cc1	-20%	-3%	-17%	?	8.9µM*	i
CC(=O)Nc1ccc(-c2ccnc3c2CC(C)(C(=O)NCc2ccc(N(C)C)cc2)O3)cc1 (stereo not given)	-11%	?	9%	?	0%	i
CCN1CCN(C(c2ccc(C)cc2)c2sc3nc(-c4ccco4)nn3c2O)CC1 (stereo not given)	-4%	4%	-2%	0%	16%	?
CC(=O)c1ccc(NC(=O)CSc2nc3c(=O)n(C)c(=O)n(C)c3n2C)cc1	-1%	7%	6%	-13%	.	.
CCc1ccc(-c2cc(C)no2)cc1S(=O)(=O)N1CCN(c2cc(C)ccc2C)CC1	-12%	?	-8%	16µM*	-1%	i
CCCOc1ccc(/C=N/Nc2cccc([N+](=O)[O-])c2)c(O)c1	?	?	-27%	?	28%	.
O=C(Nc1ccc(-n2cnnn2)cc1)c1cn2ccccc2n1	0%	-15%	4%	?	4%	i
Cc1ccc(NC(=O)Nc2cc(C(F)(F)F)c[nH]c2=O)cc1	-4%	-2%	-87%	-10%	7%	i
COc1cc(/C=C2\C(=O)ON=C2c2ccccc2)cc(Br)c1O	?	6.5µM*	-57%	10µM*	-22%	i
Cc1cccc(Nc2nc(-c3cccs3)cs2)n1	13µM*	?	-19%	23µM*	108%	i
CN1CCN(c2ccc(NC(=O)COc3ccccc3Cl)cc2)CC1	4%	16µM*	-34%	16µM*	-7%	i
COCCNC(=O)C1(C)CCCN(C(=O)c2cc(OC)c(OC)c(OC)c2)C1 (stereo not given)	0%	-3%	-1%	17%	12%	i
Cc1ccc(Cl)c2sc(NC(=O)C3CC3)nc12	?	5%	11µM*	3%	6%	i
c1ccc2c(c1)CCN(c1nc3ccccc3n3cnnc13)C2	-19%	23µM*	-31%	?	13%	?
SMILES	TGFb SMAD3 inh	DT40 TDP1 CPT	HepG2 viability	DT40 TDP1 no CPT	ATXN2 expr inh	S2 tox
NNS(=O)(=O)c1ccc(Sc2ccccn2)c([N+](=O)[O-])c1	-19%	-8%	4%	-27%	-12%	i
O=C(c1ccco1)N1CCN(Cc2nc3cc(Cl)ccc3c(=O)[nH]2)CC1	16%	-12%	-34%	-26%	4%	i
CCCOc1ccc(-c2cccc(NS(=O)(=O)c3ccc(CC)cc3)c2)nn1	?	16µM*	-31%	18µM*	?	?
O=S(=O)(/N=C(\c1ccccc1)N1CCOCC1)c1ccc(Cl)cc1	-2%	?	-48%	-21%	-14%	i
C=CCn1c(=O)c2c(nc(Br)n2Cc2ccccc2Cl)n(C)c1=O	2%	18µM*	4%	?	-20%	i
O=C(Oc1ccc(Cl)c2cccnc12)N1CCOCC1	-13%	-1%	1%	-11%	-26%	?
COc1ccc(CNCCC(c2ccc3c(c2)OCO3)c2ccccc2OC)cc1 (stereo not given)	?	6.5µM*	10µM*	2.9µM*	?	.
COc1ccc(CNC(=O)c2sc3nc4n(c(=O)c3c2C)CCCCC4)cc1	-7%	?	1%	?	-15%	i
Cc1cc(C)cc(C(=O)NCCc2csc(-c3ccc(C(F)(F)F)cc3)n2)c1	-3%	?	0%	21µM*	.	.
CN(C(=O)c1cccc(COc2ccc(Cl)cc2Cl)c1)c1ccccc1	0%	21µM*	21%	?	-23%	i
Cn1c(SCC(=O)N(C2CCCCC2)C2CCCCC2)nnc1-c1cccs1	8%	?	-6%	16µM*	-24%	?
O=C(CSc1nnc(-c2cccs2)n1-c1ccccc1)N1CCCc2ccccc21	5%	?	-2%	16µM*	-13%	i
O=C1CN(C(=O)CSc2nnnn2C2CC2)c2ccccc2N1	3%	-1%	-35%	2%	3%	i
COC(=O)c1ccc2c(=O)n(CCCCCC(=O)NC(C)C)c(=O)[nH]c2c1	25µM*!	?	-23%	21µM*	-22%	i
CC(=O)N1CCCC(C(=O)c2ccc3c4c(cccc24)CC3)C1 (stereo not given)	-26%	-28%	-14%	23µM*	.	i
